Pf growth 48h – P. falciparum growth inhibition at 48 hours (one generation) | P. falciparum luciferase growth in erythrocytes, 48 h | Potency, µM (top dose mostly 28.7 µM), most hits filed as inhibitors | 5.9% of 310,000 active
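Compounds are pin-transferred into medium, infected erythrocytes (2% hematocrit, 0.1% parasitemia final) are added, and plates sit one parasite generation at 37 C in 5% CO2. Detection reagent is then added and luminescence measured.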
Lassa entry inh – inhibitors of Lassa virus binding or cell entry | 1.2% of 300,000 active | Lassa virus pseudotype entry inhibition, cell reporter | Potency, µM (top dose mostly 37.9 µM), hits mostly inhibitors; calls by dose curve; tested in HEK293 cells; note: nearly all actives have a fitted effect of over 50% in size
Pf growth 96h – P. falciparum growth inhibition at 96 hour, primary screen for plastid delayed-death inhibitors | P. falciparum luciferase reporter growth, 96 h | 6.9% of 320,000 active | Potency, µM (top dose mostly 28.7 µM), most hits filed as inhibitors | AID 504834
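Cell-based qHTS: luciferase-tagged P. falciparum in erythrocytes (2% hematocrit, 0.05% parasitemia final) incubated with compounds for 96 hours, 37 C, 5% CO2; luciferase detection reagent then added and luminescence measured.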
Shiga toxin inh – blocks Shiga toxin action in Vero cells | 9.2% of 290,000 active | AID 2315 | Vero cells, Shiga toxin protein synthesis inhibition reporter | inhibition, % at 38.7 µM; in the data active = inhibition mostly above about 28%, no sharp cut-off; inactive = mostly below about 43%
Marburg entry inh – blocks Marburg virus binding to or entry into cells; Marburg virus pseudotyped entry inhibition, cell reporter; Potency, µM (highest dose often 37.8 µM), most hits filed as inhibitors; 1.8% of 300,000 active; AID 540276; calls by dose curve; tested in HEK293 cells
CHX counter – affects cycloheximide protein synthesis inhibition readout, counter-screen | cell reporter, cycloheximide protein synthesis inhibition counterscreen | max response, % | 12% of 300,000 active; in the data active = max response mostly above about 13%, no sharp cut-off; inactive = mostly below about 14%; note: read at 38.3 µM for the half of the compounds with a filed dose
Hits are given with their value. This is a sample that favours compounds with a hit; in the whole collection about 19% have one here. Unless noted, calls come from the whole dose curve; as a rule, active = well fitted inhibition curve with a large enough effect; inconclusive = small, poorly fitted or top-dose-only effect, or another doubt; inactive = no such curve, though single readings can be large or run the other way.

For CC(O)CN1CC(O)=C(c2nc3ccccc3s2)C1=N (centres undefined) the results were Pf growth 48h inactive, Lassa entry inh inactive, Pf growth 96h inactive, Shiga toxin inh inactive, Marburg entry inh inactive and CHX counter 17.
Screening CCCCNC(=S)N(C)/N=C/c1ccc2c(c1)OCO2 returned Pf growth 48h inactive, Pf growth 96h inactive, Shiga toxin inh inactive and CHX counter inactive.
Screening COc1ccc(CCNc2nc3c(c(=O)n(C)c(=O)n3C)n2Cc2ccc(F)cc2)cc1OC returned Lassa entry inh inconclusive and Marburg entry inh 6.3µM.
`COc1ccccc1NC(=O)C(=O)c1cn(CC(=O)N2CCOCC2)c2ccccc12` gave Pf growth 48h inactive, Pf growth 96h inactive, Shiga toxin inh 34.7 and CHX counter 12.2.
`COC(=O)c1ccc(C)c(NC(=O)CCSc2ccc(C)cc2)c1` gave Pf growth 48h inactive, Lassa entry inh inactive, Pf growth 96h inconclusive, Shiga toxin inh inactive, Marburg entry inh inactive and CHX counter inactive.
`O=C(COC(=O)c1ccccc1Br)NCc1ccccc1` gave Pf growth 48h inactive, Lassa entry inh inconclusive, Pf growth 96h inactive, Shiga toxin inh inactive, Marburg entry inh inactive and CHX counter 24.
For O=C(O)CCC(=O)N1CCC(n2nnc3cc(C(F)(F)F)ccc32)CC1 the results were Pf growth 48h 2.1µM, Lassa entry inh inactive, Pf growth 96h inactive, Shiga toxin inh inactive, Marburg entry inh inactive and CHX counter inactive.
Cc1cc(CN(C)C(=O)c2cc(COc3ccc4ncccc4c3)on2)on1 was read as Pf growth 48h inactive, Lassa entry inh inconclusive, Pf growth 96h inactive, Shiga toxin inh inactive, Marburg entry inh inconclusive and CHX counter inactive.
Screening CCOC(=O)c1sc(NC(=O)c2cc3ccccc3o2)nc1C returned Pf growth 48h inactive, Lassa entry inh inactive, Pf growth 96h inconclusive, Shiga toxin inh 61, Marburg entry inh inconclusive and CHX counter 40.
Screening COc1ccc(CC(=O)OC(C)CN2CCCC2)cc1 (centres undefined) returned Pf growth 48h inactive, Lassa entry inh inactive, Shiga toxin inh inactive, Marburg entry inh inactive and CHX counter inactive.
For O=C(NNC(=S)NC(=O)c1ccc(F)cc1)c1ccncc1 the results were Lassa entry inh inactive and Marburg entry inh inactive.
Cc1cc(NC(=O)CCC(=O)N(c2ccccc2)C(C(=O)NC2CCCC2)c2ccc(F)cc2)no1 (centres undefined) was read as Pf growth 48h inactive, Lassa entry inh inactive, Pf growth 96h inconclusive, Shiga toxin inh inactive, Marburg entry inh inactive and CHX counter inactive.
Screening CCCCN(C(=O)CSc1cc(C)c2ccc(OC)cc2n1)c1c(N)n(Cc2ccccc2)c(=O)[nH]c1=O returned Pf growth 48h inactive, Lassa entry inh inactive, Pf growth 96h 12µM, Shiga toxin inh inactive, Marburg entry inh inactive and CHX counter inactive.
`COc1cccc(C(=O)Nc2nc3c(s2)CN(C)CC3)c1` gave Pf growth 48h inactive, Lassa entry inh inconclusive, Pf growth 96h inactive, Shiga toxin inh 176, Marburg entry inh inactive and CHX counter inactive.
For C=CCc1ccccc1OCCn1ccnc1 the results were Pf growth 48h inconclusive, Lassa entry inh inactive, Pf growth 96h inactive, Shiga toxin inh inactive, Marburg entry inh inactive and CHX counter inactive.
For CN(C)c1ccc(NC(=O)CCN2C(=O)c3cccc([N+](=O)[O-])c3C2=O)cc1 the results were Pf growth 48h inactive, Lassa entry inh inactive, Pf growth 96h 12µM, Shiga toxin inh inactive, Marburg entry inh inactive and CHX counter 16.
For COc1ccccc1-c1nn(-c2ccccc2)cc1C(=O)N1CCc2ccccc2C1 the results were Pf growth 48h inconclusive and Pf growth 96h 3.7µM.
For S=C(Nc1cccc(Cl)c1)Nc1ccccc1Oc1ccccc1 the results were Pf growth 48h inactive, Lassa entry inh inconclusive, Pf growth 96h 12µM, Shiga toxin inh inactive, Marburg entry inh inactive and CHX counter inactive.
`COc1cc(C(=S)N2CCOCC2)ccc1OC(=O)c1ccc(Br)cc1` gave Pf growth 48h inactive, Pf growth 96h 5.2µM, Shiga toxin inh inactive and CHX counter inactive.
For C/C(CC(=O)Nc1ccc(Cl)cc1C(F)(F)F)=N\NC(=O)c1cccs1 the results were Pf growth 48h inactive, Lassa entry inh inactive, Pf growth 96h inactive, Shiga toxin inh 91, Marburg entry inh inactive and CHX counter 54.
CCS(=O)(=O)N1CCN(S(=O)(=O)c2ccccc2[N+](=O)[O-])CC1 was read as Pf growth 48h inactive, Lassa entry inh inactive, Pf growth 96h inactive, Shiga toxin inh inactive, Marburg entry inh inconclusive and CHX counter inactive.
Screening CN(Cc1ccc(Cl)cc1)C(=O)c1ccccc1SCC(=O)N1CCCC1 returned Pf growth 48h inconclusive, Lassa entry inh inactive, Pf growth 96h inactive and Marburg entry inh inconclusive.
For Cc1ccc(C)c(NC(=S)NC2CC3CCCC(C2)N3CC(C)C)c1 (centres undefined) the results were Pf growth 48h inconclusive, Lassa entry inh inactive, Pf growth 96h inactive, Shiga toxin inh inactive, Marburg entry inh inconclusive and CHX counter inactive.
`CCc1c(C)nc2c(C#N)c(C)[nH]n2c1=O` gave Pf growth 48h inactive, Lassa entry inh inactive, Pf growth 96h 5.2µM, Shiga toxin inh inactive, Marburg entry inh inactive and CHX counter inactive.
For O=C(Nc1ccc2c(c1)OCCO2)c1cncc(Br)c1 the results were Pf growth 48h inactive, Lassa entry inh inconclusive, Pf growth 96h inactive, Shiga toxin inh inactive, Marburg entry inh inconclusive and CHX counter 23.4.
For CCN(CC)c1ccc(/C=C(/C#N)c2nc3ccccc3[nH]2)c(OC(C)C)c1 the results were Pf growth 48h inconclusive, Pf growth 96h inconclusive, Shiga toxin inh 119.2, Marburg entry inh inactive and CHX counter 47.6.
COc1ccc(N2C(=O)CCC2(C#N)c2ccc(OC)cc2)cc1 (centres undefined) was read as Pf growth 48h inactive, Lassa entry inh inactive, Pf growth 96h inactive, Shiga toxin inh inactive, Marburg entry inh inactive and CHX counter inactive.
Screening COc1cccc(/C=N/NC(=O)CC(C)O)c1OC/C=C/c1ccccc1 (centres undefined) returned Pf growth 48h inactive, Lassa entry inh inactive, Pf growth 96h inactive, Shiga toxin inh inactive, Marburg entry inh inconclusive and CHX counter inactive.
Screening COc1ccc(-c2nc(NC(=O)Cn3cnnn3)sc2C)cc1 returned Pf growth 48h inactive, Pf growth 96h inactive, Shiga toxin inh inactive and CHX counter inactive.
CCOc1ccc(C(=O)NCC(C)NC(=O)c2ccc(OCC)cc2)cc1 (centres undefined) was read as Pf growth 48h inactive, Pf growth 96h inactive, Shiga toxin inh inactive and CHX counter inactive.
Screening CCOc1cccc2cc(-c3nnc(NCc4ccc5c(c4)OCO5)s3)c(=O)oc12 returned Pf growth 48h inactive, Lassa entry inh inactive, Pf growth 96h inactive, Shiga toxin inh inactive, Marburg entry inh inactive and CHX counter inactive.

Bioassay records (PubChem BioAssay)
